Results on 13 molecules are retold here after PubChem BioAssay.

A short description of experiment [1]: optical density shifts of acrAB sulA E. coli – strain DRC41, OD650, 48 h, E. coli filamentation inducer project, primary screen (AID 1152).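 Further: E. coli MC1000 strain DRC41 lacking acrAB efflux pump and sulA.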 As to conditions: higher = more signal, called active from +8 up or from −8 down.
Experiment [2] in a line: probe aLefty1 binding on compound microarray – biochemical, small-molecule microarray, 635/667 nm fluorescence, primary screen (AID 1153).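 Further: score merges spot fluorescence with signal-to-noise ratio from the scanned slide images.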 Conditions: higher = more signal.
Experiment [3] in a line: plasmodial surface anion channel blockers, osmotic lysis – cell-based, P. falciparum Indochina, OD700, 1 h, primary screen (AID 1154). Conditions: P. falciparum Indochina infected RBC osmotic lysis, higher = more signal, called active from +8 up or from −8 down.
Experiment [4] in a line: plasmodial surface anion channel blockers, osmotic lysis – cell-based, P. falciparum Indochina, OD700, 2 h, primary screen (AID 1155).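 Further: lysis reports solute entry through the parasite surface anion channel PSAC.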 Conditions: P. falciparum Indochina infected erythrocytes, higher = more signal, called active from +8 up or from −8 down.
Experiment [5] is described as follows: changes in parasitized red cell lysis, either direction – P. falciparum Indochina, OD700, 3 h, PSAC antagonist project, primary screen (AID 1156). As to conditions: P. falciparum-infected erythrocytes, osmotic lysis, higher = more signal, called active from +8 up or from −8 down.
Experiment [6] in a line: plasmodial surface anion channel blockers, osmotic lysis – cell-based, P. falciparum Indochina, OD700, 18 h, primary screen (AID 1157). As to conditions: P. falciparum Indochina infected erythrocytes, osmotic lysis OD700, 18 h; higher = more signal, called active from +8 up or from −8 down.
Experiment [7] can be described thus: S6 kinase pathway phospho-S6 level changes – cell-based, A549, cytoblot, luminescence, serum-stimulated, primary screen (AID 1158).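 Further: serum-stimulated A549 lung adenocarcinoma cells; signal is phosphorylated S6 detected by cytoblot immunostaining with HRP secondary.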 As to conditions: 5 h, higher = more signal.
Experiment [8] concerns the target NADPH oxidase 2 (Homo sapiens) (UniProt P04839). Kind of experiment: compounds shifting NOX2 Amplex Red fluorescence – cell-based, HEK293-NOX2, PMA-stimulated, NOX inhibitor project, primary screen (AID 1159). Further: test concentration not given here. As to conditions: 45 min, higher = more signal, called active from +8 up or from −8 down.
In experiment [9] the target is NADPH oxidase 4 (Homo sapiens) (UniProt Q9NPH5). The experiment in a line: compounds shifting NOX4 Amplex Red fluorescence – cell-based, HEK293-NOX4, tetracycline-induced, NOX inhibitor project, primary screen (AID 1160). Conditions: HEK293-NOX4, Amplex Red H2O2 fluorescence, 45 min; higher = more signal, called active from +8 up or from −8 down.
For experiment [10], the target named is NADPH oxidase 5 (Homo sapiens) (UniProt Q96PH1). Kind of experiment: compounds shifting NOX5 Amplex Red fluorescence – cell-based, HEK293-NOX5, NOX inhibitor project, primary screen (AID 1161). Conditions: HEK293-NOX5, ionomycin, 45 min, higher = more signal.

The source made the active and inactive calls.

Sequence of NADPH oxidase 4 (Homo sapiens) (Q9NPH5 whole entry, looked up): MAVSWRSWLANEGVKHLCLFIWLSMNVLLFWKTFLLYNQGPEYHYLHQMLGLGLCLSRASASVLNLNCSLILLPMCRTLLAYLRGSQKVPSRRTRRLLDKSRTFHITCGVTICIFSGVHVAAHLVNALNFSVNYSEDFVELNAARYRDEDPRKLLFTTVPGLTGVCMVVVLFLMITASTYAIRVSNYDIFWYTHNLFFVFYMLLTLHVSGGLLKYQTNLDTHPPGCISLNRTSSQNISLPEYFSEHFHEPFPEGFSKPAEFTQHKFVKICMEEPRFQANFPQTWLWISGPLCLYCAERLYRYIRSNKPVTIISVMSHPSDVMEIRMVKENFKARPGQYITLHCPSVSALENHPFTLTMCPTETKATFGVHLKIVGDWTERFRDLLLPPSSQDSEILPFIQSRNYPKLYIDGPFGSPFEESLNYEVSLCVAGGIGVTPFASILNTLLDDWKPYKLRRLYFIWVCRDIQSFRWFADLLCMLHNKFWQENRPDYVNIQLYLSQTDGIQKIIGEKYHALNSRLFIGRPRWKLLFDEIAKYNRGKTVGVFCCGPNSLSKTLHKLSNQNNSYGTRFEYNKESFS
Sequence of NADPH oxidase 5 (Homo sapiens) (Q96PH1 whole entry, looked up): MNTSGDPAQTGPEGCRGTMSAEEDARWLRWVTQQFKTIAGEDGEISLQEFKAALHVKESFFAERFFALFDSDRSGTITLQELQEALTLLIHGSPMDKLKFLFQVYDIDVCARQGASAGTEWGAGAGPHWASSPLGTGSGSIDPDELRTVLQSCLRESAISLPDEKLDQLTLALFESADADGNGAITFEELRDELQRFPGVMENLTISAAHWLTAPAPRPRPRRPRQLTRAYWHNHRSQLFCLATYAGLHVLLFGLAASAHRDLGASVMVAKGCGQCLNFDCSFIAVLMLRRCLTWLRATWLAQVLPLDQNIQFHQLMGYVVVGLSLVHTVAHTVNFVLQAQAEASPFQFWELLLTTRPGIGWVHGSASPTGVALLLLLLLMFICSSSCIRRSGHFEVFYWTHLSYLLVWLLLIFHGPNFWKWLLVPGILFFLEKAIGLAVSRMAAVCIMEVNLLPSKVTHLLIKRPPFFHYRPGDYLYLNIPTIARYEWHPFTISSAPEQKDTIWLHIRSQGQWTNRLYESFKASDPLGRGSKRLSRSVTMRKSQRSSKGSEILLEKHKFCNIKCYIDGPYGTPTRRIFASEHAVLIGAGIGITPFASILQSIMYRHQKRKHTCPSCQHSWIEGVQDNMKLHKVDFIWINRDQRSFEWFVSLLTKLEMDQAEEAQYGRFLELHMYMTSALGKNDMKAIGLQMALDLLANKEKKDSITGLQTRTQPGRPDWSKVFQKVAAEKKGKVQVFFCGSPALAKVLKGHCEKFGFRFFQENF
Sequence of NADPH oxidase 2 (Homo sapiens) (P04839 whole entry, looked up): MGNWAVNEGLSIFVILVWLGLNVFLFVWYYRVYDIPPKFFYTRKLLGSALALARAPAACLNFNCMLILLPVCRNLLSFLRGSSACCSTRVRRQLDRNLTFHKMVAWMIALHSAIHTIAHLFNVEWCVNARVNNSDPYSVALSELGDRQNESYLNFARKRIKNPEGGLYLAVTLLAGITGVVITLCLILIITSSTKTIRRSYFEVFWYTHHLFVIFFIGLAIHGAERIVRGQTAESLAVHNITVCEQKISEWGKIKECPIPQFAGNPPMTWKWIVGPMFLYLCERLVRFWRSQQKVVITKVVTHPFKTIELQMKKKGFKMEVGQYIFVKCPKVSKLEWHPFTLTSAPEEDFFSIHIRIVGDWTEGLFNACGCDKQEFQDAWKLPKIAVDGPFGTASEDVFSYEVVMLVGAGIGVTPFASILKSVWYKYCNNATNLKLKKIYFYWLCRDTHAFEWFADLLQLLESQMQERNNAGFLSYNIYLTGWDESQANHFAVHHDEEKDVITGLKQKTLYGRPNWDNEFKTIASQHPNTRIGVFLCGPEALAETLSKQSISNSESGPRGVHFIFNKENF

Consider `CC(C)(C)OC(=O)CC[C@]1(C(=O)O)N=C(c2ccc(OCCCO)cc2)O[C@H]1c1ccccc1N=[N+]=[N-]`, for which the z-score in experiment [1] is 0.234 (inactive); in experiment [3], 32.9 (active); in experiment [4], 28.4 (active); in [5], 0.912 (inactive); in [6], 6.45 (inactive); in experiment [7] it was -0.466. For the same molecule, the z-score in experiment [8] was 0.7 (inactive); in experiment [9], 1.14 (inactive); in experiment [10], 1.31. The same molecule had a composite z-score in experiment [2] of 1.58.
As to `C=CCOC(=O)[C@@H]1[C@H]2C(=O)O[C@H](c3ccccc3)[C@H](c3ccccc3)N2[C@H](c2ccc(OCCOC(=O)[C@@H]3C[C@@H]4C(=O)N[C@@H](CCCC[N+](C)(C)C)C(=O)N4[C@@H]3c3cccc(OCCO)c3)cc2)[C@@]12C(=O)Nc1ccc(I)cc12`, the z-score in experiment [1] is -0.537 (inactive); in experiment [3], 2.82 (inactive); in experiment [4], 2.58 (inactive); in experiment [5] it was 2.24 (inactive); in experiment [6], 1.01 (inactive); in experiment [7], -1.5. Moreover, the z-score is 2.31 (inactive) in [8], 0.862 (inactive) in experiment [9] and 1.3 in experiment [10]. The molecule also displayed a composite z-score in experiment [2] of 0.121.
Consider `CN1C2C=C(CCCO)C(C3C(=O)N(C(N)=O)C(=O)C32)C1c1ccc(CN2CCCC2)cc1` (stereo not given), for which the z-score in [1] is 0.0489 (inactive); in experiment [3] it was 0.114 (inactive); in [4], 0.229 (inactive); in experiment [5], -0.695 (inactive); in experiment [6], -0.11 (inactive); in experiment [7], -0.0852. Moreover, the z-score in experiment [8] was -1.52 (inactive); in experiment [9] it was 0.171 (inactive); in [10], -0.0223. For the same molecule, the composite z-score in [2] was -0.189.
In the case of `O=C(NCc1ccccc1)[C@@H]1c2ccccc2C(=O)N(CC23CC4CC(CC(C4)C2)C3)[C@H]1c1ccc(CO)cc1`, the z-score in experiment [1] is -1.09 (inactive); in experiment [3] it was 3.76 (inactive); in [4] it was 0.295 (inactive); in experiment [5], 1.76 (inactive); in experiment [6] it was 0.134 (inactive); in experiment [7] it was -0.366. Further, the results for the z-score in experiment [8], in experiment [9] and in [10] were -2.38 (inactive), 0.191 (inactive) and -1.55, respectively. The composite z-score in [2] was -0.538.
Take `CN(C)CCCNC(=O)[C@@]1(c2ccc([N+](=O)[O-])cc2)CC(=O)N(C2CCCCC2)[C@@H]1c1ccc(CO)cc1`: the z-score in [1] is 0.0097 (inactive); in [3] it was 1.31 (inactive); in experiment [4], 0.346 (inactive); in experiment [5], 2.09 (inactive); in experiment [6], -0.0633 (inactive); in experiment [7], -0.0223. The z-score in experiment [8] is 1.84 (inactive); in [9], 1.31 (inactive); in experiment [10] it was 0.787. The composite z-score in [2] worked out at 0.0793.
With `[N-]=[N+]=NCc1ccccc1C[C@]1(C(=O)NCC(O)CO)N=C(c2ccc(OCCCO)cc2)O[C@H]1c1ccccc1` (stereo not given in full), the z-score in [1] was 0.243 (inactive); in experiment [3], 13.1 (active); in [4], 0.998 (inactive); in experiment [5], -0.593 (inactive); in [6] it was 0.865 (inactive); in experiment [7], -0.0127. For the same molecule, the z-score was 2.49 (inactive) in [8], 0.717 (inactive) in experiment [9] and -0.632 in [10]. This molecule also yielded a composite z-score in experiment [2] of 0.33.
As to `[N-]=[N+]=NCc1ccccc1C[C@@]1(C(=O)NCC(O)CO)N=C(c2ccc(OCCCO)cc2)O[C@@H]1c1ccccc1N=[N+]=[N-]` (stereo not given in full), the z-score in experiment [1] is 0.458 (inactive); in experiment [3], 30.8 (active); in experiment [4], 28.7 (active); in experiment [5] it was 1.29 (inactive); in [6], 7.41 (inactive); in [7], 0.345. Also, the z-score is -0.00841 (inactive) in [8], 1.21 (inactive) in experiment [9] and 0.427 in [10]. In [2], this molecule displayed a composite z-score of 0.668.
`CC(C)[C@@H](CO)NC(=O)[C@H]1[C@@H](c2ccccc2)N(c2ccccc2)O[C@@H]1C`: the z-score was 1.6 (inactive) in [1]; 0.785 (inactive) in experiment [3]; -0.0799 (inactive) in [4]; -0.466 (inactive) in experiment [5]; -0.0146 (inactive) in [6]; 0.444 in experiment [7]. The z-score in [8] is -0.982 (inactive); in experiment [9], 0.366 (inactive); in experiment [10], 0.153. The composite z-score in experiment [2] is -0.151.
Regarding `O=C(NCc1ccccc1)[C@@]1(Cc2ccccc2)N=C(c2ccc(OCCCO)cc2)O[C@H]1c1ccccc1`, the z-score in experiment [1] is 0.179 (inactive); in experiment [3], 13.5 (active); in [4], 2.11 (inactive); in [5], 1.5 (inactive); in experiment [6], 0.86 (inactive); in experiment [7], -0.0312. For the same molecule, the z-score is -1.28 (inactive) in experiment [8], 0.98 (inactive) in [9] and 0.756 in experiment [10]. This molecule displayed a composite z-score in [2] of 0.609.
Regarding `COc1ccc(CCNC(=O)[C@@]2(C)c3ccccc3C(=O)N(Cc3cc(F)cc(C(F)(F)F)c3)[C@H]2c2ccc(CO)cc2)cc1`, the z-score in experiment [1] was 0.753 (inactive); in experiment [3], 8.08 (active); in experiment [4], 0.906 (inactive); in experiment [5], 1.24 (inactive); in experiment [6] it was 0.526 (inactive); in experiment [7], 0.0269. Also, the z-score was -1.38 (inactive) in [8], -1.28 (inactive) in experiment [9] and -1.5 in [10]. For the same molecule, the composite z-score in [2] was -0.045.
Consider `COC(=O)[C@@]1(Cc2ccc(F)cc2)[C@H]2c3cc(C(=O)N4CCCC4)n(Cc4ccc(C)o4)c3C[C@H]2CN1C(=O)c1ccccc1`, for which the z-score in experiment [1] is -1.63 (inactive); in [3] it was 4.25 (inactive); in experiment [4], 0.713 (inactive); in experiment [5], 1.57 (inactive); in [6], 0.886 (inactive); in experiment [7], -0.118. The results for the z-score in [8], in experiment [9] and in experiment [10] were -0.0294 (inactive), -0.466 (inactive) and -3.03, respectively. The composite z-score in experiment [2] was -0.0464.
Consider `CC(C)(C)OC(=O)CC[C@@]1(C(=O)NCC(O)CO)N=C(c2ccc(OCCCO)cc2)O[C@@H]1c1ccccc1N=[N+]=[N-]` (stereo not given in full), for which the z-score is 1.99 (inactive) in [1]; 31.9 (active) in experiment [3]; 28.4 (active) in experiment [4]; 3.82 (inactive) in experiment [5]; 7.71 (inactive) in [6]; 0.123 in experiment [7]. The z-score in experiment [8] is -2.77 (inactive); in experiment [9] it was 1.03 (inactive); in experiment [10], -1.85. In experiment [2], this molecule gave a composite z-score of 0.379.
For `CC(=O)NCCCC[C@@H]1NC(=O)[C@@H]2C[C@H](C(=O)NCCCCCCNC(=O)CS)[C@H](c3cccc(OCCO)c3)N2C1=O`, the z-score in [1] was -0.493 (inactive); in [3] it was 3.47 (inactive); in experiment [4] it was 0.642 (inactive); in experiment [5] it was 0.0299 (inactive); in experiment [6] it was 0.351 (inactive); in experiment [7], 0.468. The results for the z-score in [8], in [9] and in [10] were 1.55 (inactive), 0.157 (inactive) and 0.303, respectively. The composite z-score in [2] was -0.0334.
